Experimental data: PubChem BioAssay AID1159580 (chemical genetic matrix, 2015)
Where “and” joins values, the source holds several entries; their conditions need not be identical. Equal entries are not always repeated. Hit rate of the full screen: of about 5,500 compounds, about 2,000 (36%) were called active. Another 18% or so got no clear call; they are omitted. No stated cut-off is given here; in the data, active means normalized growth mostly below about 0.91 (no sharp cut-off); inconclusive means no clear call, values can overlap the other calls; inactive means mostly above about 0.92. This is one part of the list.

Assay: chemical genetic growth profiling, strain panel (AID 1159580);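 further: tested at 20 µM; growth read once vehicle control cultures reached saturation at 30 °C; 1 = growth at the plate median or of vehicle wells; lower values mean less growth of the strain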
Details: growth OD

Measured: normalized growth

O=C1NCC2(CCN(CCc3ccccc3)CC2)O1
inactive: S. cerevisiae deletion strains, locus YKL009W, strain mrt4, hits give low values 0.986 | S. cerevisiae deletion strains, locus YKL068W, hits give low values 0.995 | S. cerevisiae deletion strains, locus YKL085W, strain MDH1 (second series), hits give low values 0.995 | S. cerevisiae deletion strains, locus YKL085W, strain MDH1, hits give low values 0.995 | S. cerevisiae deletion strains, locus YKL160W, strain elf1, hits give low values 0.97 | S. cerevisiae deletion strains, locus YKL190W, strain CNB1, hits give low values 1 | S. cerevisiae deletion strains, locus YKR001C, strain vps1, hits give low values 0.999 | S. cerevisiae deletion strains, locus YKR026C, strain gcn3, hits give low values 0.939 | S. cerevisiae deletion strains, locus YKR091W, strain srl3, hits give low values 1.01 | S. cerevisiae deletion strains, locus YLL001W, strain dnm1, hits give low values 0.945 | S. cerevisiae deletion strains, locus YLL026W, hits give low values 1 | S. cerevisiae deletion strains, locus YLL041C, strain sdh2, hits give low values 0.999 | S. cerevisiae deletion strains, locus YLR027C, strain aat2, hits give low values 0.995 | S. cerevisiae deletion strains, locus YLR039C, strain RIC1, hits give low values 1 | S. cerevisiae deletion strains, locus YLR058C, strain SHM2, hits give low values 1.01 | S. cerevisiae deletion strains, locus YLR102C, strain apc9, hits give low values 0.999 | S. cerevisiae deletion strains, locus YLR113W, strain HOG1, hits give low values 0.964 | S. cerevisiae deletion strains, locus YLR221C, strain rsa3, hits give low values 1 | S. cerevisiae deletion strains, locus YLR258W, strain gsy2, hits give low values 1 | S. cerevisiae deletion strains, locus YLR262C, strain YPT6 (second series), hits give low values 0.981 | S. cerevisiae deletion strains, locus YLR262C, strain YPT6, hits give low values 0.968 | S. cerevisiae deletion strains, locus YLR268W, strain sec22, hits give low values 1.04 | S. cerevisiae deletion strains, locus YLR320W, strain mms22, hits give low values 1.02 | S. cerevisiae deletion strains, locus YLR330W, strain CHS5, hits give low values 1.01 | S. cerevisiae deletion strains, locus YLR342W, strain FKS1 (second series), hits give low values 1.01 | S. cerevisiae deletion strains, locus YLR342W, strain FKS1, hits give low values 0.994 | S. cerevisiae deletion strains, locus YLR357W, strain rsc2, hits give low values 0.981 | S. cerevisiae deletion strains, locus YLR370C, strain arc18, hits give low values 0.989 | S. cerevisiae deletion strains, locus YLR371W, strain rom2, hits give low values 1.01 | S. cerevisiae deletion strains, locus YLR384C, strain iki3, hits give low values 0.988 | S. cerevisiae deletion strains, locus YLR418C, strain cdc73, hits give low values 0.981 | S. cerevisiae deletion strains, locus YML016C, strain PPZ1, hits give low values 1 | S. cerevisiae deletion strains, locus YML032C, strain rad52, hits give low values 1.02 | S. cerevisiae deletion strains, locus YML120C, strain ndi1, hits give low values 0.984 | S. cerevisiae deletion strains, locus YML124C, strain tub3, hits give low values 0.996 | S. cerevisiae deletion strains, locus YMR058W, strain fet3, hits give low values 0.979 | S. cerevisiae deletion strains, locus YMR078C, strain ctf18, hits give low values 1 | S. cerevisiae deletion strains, locus YMR125W, strain sto1, hits give low values 0.97 | S. cerevisiae deletion strains, locus YMR129W, hits give low values 0.98 | S. cerevisiae deletion strains, locus YMR205C, strain PFK2, hits give low values 1.01 | S. cerevisiae deletion strains, locus YMR223W, strain ubp8, hits give low values 0.978 | S. cerevisiae deletion strains, locus YMR231W, strain pep5, hits give low values 0.994 | S. cerevisiae deletion strains, locus YMR263W, strain SAP30, hits give low values 1.02 and 1 | S. cerevisiae deletion strains, locus YMR307W, strain GAS1, hits give low values 0.884 | S. cerevisiae deletion strains, locus YNL067W, strain RPL9B, hits give low values 1.02 | S. cerevisiae deletion strains, locus YNL071W, strain lat1, hits give low values 1.01 | S. cerevisiae deletion strains, locus YNL128W, strain TEP1, hits give low values 1.02 | S. cerevisiae deletion strains, locus YNL153C, strain GIM3, hits give low values 1.02 and 1.04 | S. cerevisiae deletion strains, locus YNL175C, strain NOP13, hits give low values 1.01 | S. cerevisiae deletion strains, locus YNL183C, strain NPR1, hits give low values 0.904 | S. cerevisiae deletion strains, locus YNL197C, strain WHI3, hits give low values 0.992 | S. cerevisiae deletion strains, locus YNL209W, strain ssb2, hits give low values 0.998 | S. cerevisiae deletion strains, locus YNL224C, strain SQS1, hits give low values 0.995 | S. cerevisiae deletion strains, locus YNL233W, strain BNI4, hits give low values 1.02 | S. cerevisiae deletion strains, locus YNL248C, strain rpa49, hits give low values 1.01 | S. cerevisiae deletion strains, locus YNL250W, strain rad50, hits give low values 1 | S. cerevisiae deletion strains, locus YNL271C, strain bni1, hits give low values 1.01 | S. cerevisiae deletion strains, locus YNL298W, strain CLA4, hits give low values 0.989 | S. cerevisiae deletion strains, locus YNL307C, strain MCK1, hits give low values 1.01 | S. cerevisiae deletion strains, locus YNL322C, strain KRE1 (second series), hits give low values 0.999 | S. cerevisiae deletion strains, locus YNL322C, strain KRE1, hits give low values 1 and 1.01 | S. cerevisiae deletion strains, locus YNR049C, strain mso1, hits give low values 0.987 | S. cerevisiae deletion strains, locus YNR052C, strain pop2, hits give low values 1 | S. cerevisiae deletion strains, locus YOL006C, strain TOP1, hits give low values 1.07 | S. cerevisiae deletion strains, locus YOL012C, strain htz1 0.911 | S. cerevisiae deletion strains, locus YOL147C, strain pex11, hits give low values 0.996 | S. cerevisiae deletion strains, locus YOR001W, strain rrp6, hits give low values 0.985 | S. cerevisiae deletion strains, locus YOR061W, strain CKA2, hits give low values 1.01 | S. cerevisiae deletion strains, locus YOR069W, strain VPS5, hits give low values 0.99 | S. cerevisiae deletion strains, locus YOR070C, strain gyp1, hits give low values 1 | S. cerevisiae deletion strains, locus YOR080W, strain dia2, hits give low values 0.988 | S. cerevisiae deletion strains, locus YOR083W, strain WHI5 (second series), hits give low values 1 | S. cerevisiae deletion strains, locus YOR083W, strain WHI5, hits give low values 0.988 | S. cerevisiae deletion strains, locus YOR106W, strain vam3, hits give low values 0.979 | S. cerevisiae deletion strains, locus YOR136W, strain idh2, hits give low values 0.988 | S. cerevisiae deletion strains, locus YOR144C, strain elg1, hits give low values 1 | S. cerevisiae deletion strains, locus YOR184W, strain ser1, hits give low values 0.993 | S. cerevisiae deletion strains, locus YOR231W, strain MKK1, hits give low values 0.979 | S. cerevisiae deletion strains, locus YOR265W, strain rbl2, hits give low values 0.999 | S. cerevisiae deletion strains, locus YOR270C, strain vph1, hits give low values 0.975 | S. cerevisiae deletion strains, locus YOR290C, strain snf2, hits give low values 1 | S. cerevisiae deletion strains, locus YOR316C, strain cot1, hits give low values 0.999 | S. cerevisiae deletion strains, locus YPL051W, strain arl3, hits give low values 0.995 | S. cerevisiae deletion strains, locus YPL055C, strain LGE1, hits give low values 0.993 and 1 | S. cerevisiae deletion strains, locus YPL078C, strain atp4, hits give low values 0.991 | S. cerevisiae deletion strains, locus YPL106C, strain sse1, hits give low values 1 | S. cerevisiae deletion strains, locus YPL240C, strain hsp82, hits give low values 0.986 | S. cerevisiae deletion strains, locus YPL241C, strain CIN2, hits give low values 1.01 | S. cerevisiae deletion strains, locus YPL256C, strain CLN2, hits give low values 0.986 | S. cerevisiae deletion strains, locus YPR119W, strain clb2, hits give low values 1 | S. cerevisiae deletion strains, locus YPR141C, strain kar3, hits give low values 0.997 | S. cerevisiae deletion strains, locus YPR163C, strain tif3, hits give low values 1.01 | S. cerevisiae deletion strains, locus YPR167C, strain met16, hits give low values 1 | S. cerevisiae deletion strains, strain wtn01, hits give low values 0.997 | S. cerevisiae strains, strain wild type, hits give low values 1.01
